Experimental findings from PubChem BioAssay (Tox21) are described below.

A short description of assay [1]: Human pregnane X receptor (PXR) small molecule agonists, qHTS cell viability counter screen (AID 1346977). Also: nearly all actives have a fitted effect of over 50% in size. The method in brief:
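PXR-Luc HepG2, 2,000 cells/well, 5% charcoal-stripped FBS; 5hr settle; cpd 24hr, 37C/5% CO2; CellTiter-Fluor at 23hr, read 1hr later (fluorescence).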

Assay [2] can be described thus: Caspase-3/7 induction in HepG2 cells by small molecules, qHTS assay (AID 1346978). Also: nearly all actives have a fitted effect of over 15% in size. Also: potency is read from the fitted curve at half-maximal effect. An outline of the steps:
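Caspase-3/7 induction was measured by Caspase-Glo 3/7 luminescence (30 min, room temperature) after a 17 hr compound exposure of wild-type HepG2 cells seeded at 2,000 per well and pre-incubated 5 hr.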

Assay [3] can be described thus: Caspase-3/7 induction in CHO-K1 cells by small molecules, qHTS assay (AID 1346980). Also: nearly all actives have a fitted effect of over 15% in size. An outline of the steps:
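Luminescent Caspase-Glo 3/7 read (30min, room temperature) quantified apoptosis induction. Cells were wild-type CHO-K1, treated with compound for 17hr at 37 C and 5% CO2.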

Assay [4] is described as follows: Caspase-3/7 induction in HepG2 cells by small molecules, qHTS cell viability counter screen (AID 1346981). Also: series mostly up to about 92 µM; nearly all actives have a fitted effect of over 30% in size. The method in brief:
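Steps: seed 2,000 HepG2 cells per well; incubate 5 hr at 37 C; pin-add compounds in DMSO; incubate 16 hr; add CellTiter-Fluor; after 1 hr at 37 C and 5% CO2, read fluorescence.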

The target in assay [5] is Cytochrome P450 2D6 (Homo sapiens) (UniProt P10635). Kind of assay: Cytochrome P450 Family 2 Subfamily D Member 6 (CYP2D6) small molecule antagonists: luciferase reporter qHTS assay (AID 1671196). Also: nearly all actives have a fitted effect of over 50% in size. Also: potency is read from the fitted curve at half-maximal effect. The method in brief: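 P450-Glo format: CYP2D6 converts a proluciferin substrate to luciferin in an NADPH-driven reaction lasting 1 h at room temperature. Light output, proportional to CYP2D6 activity, reflects interference by test chemicals.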

Assay [6] concerns the target Cytochrome P450 2C9 (Homo sapiens) (UniProt P11712). Kind of assay: Cytochrome P450 Family 2 Subfamily C Member 9 (CYP2C9) small molecule antagonists: luciferase reporter qHTS assay (AID 1671198). Also: nearly all actives have a fitted effect of over 50% in size. Also: potency is read from the fitted curve at half-maximal effect. The method in brief:
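Enzyme-substrate mix preincubated with compound 10 min at room temperature; reaction started with NADPH regeneration solution, 1 h 37C. Luminescent luciferin product read after 20 min detection reagent.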

The target of assay [7] is Cytochrome P450 3A4 (Homo sapiens) (UniProt P08684). Kind of assay: Cytochrome P450 Family 3 Subfamily A Member 4 (CYP3A4) small molecule antagonists: luciferase reporter qHTS assay (AID 1671201). Also: nearly all actives have a fitted effect of over 50% in size. Also: potency is read from the fitted curve at half-maximal effect. The method in brief:
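Compounds in DMSO were pin-transferred onto CYP3A4 enzyme-substrate mix and held 10 min at room temperature. NADPH regenerating solution started the reaction for 1 h; luciferin detection reagent stopped it, and luminescence was read after 20 min.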

The target in assay [8] is Nuclear receptor subfamily 1 group I member 2 (Homo sapiens) (UniProt O75469). The experiment in a line: Human pregnane X receptor (PXR) small molecule agonists, qHTS assay (AID 1346982). Also: nearly all actives have a fitted effect of over 35% in size. Also: potency is read from the fitted curve at half-maximal effect. An outline of the steps: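 Agonist mode qHTS: PXR-Luc HepG2 cells plated 5 hr before DMSO-dissolved compounds were pinned in, cultured 24 hr at 37 C, 5% CO2; ONE-Glo luminescence readout.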

Assay [9] addresses Cytochrome P450 2C19 (Homo sapiens) (UniProt P33261). The experiment in a line: Cytochrome P450 Family 2 Subfamily C Member 19 (CYP2C19) small molecule antagonists: luciferase reporter qHTS assay (AID 1671197). Also: nearly all actives have a fitted effect of over 65% in size. Also: potency is read from the fitted curve at half-maximal effect. An outline of the steps:
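CYP2C19 P450-Glo, 1536-well qHTS. Cpd + enzyme/proluciferin substrate 10 min RT; + NADPH regen, 37C 1 h; stop with luciferin detection reagent, 20 min RT, luminescence (RLU). Pos ctrl ketoconazole.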

The target of assay [10] is Cytochrome P450 1A2 (Homo sapiens) (UniProt P05177). The experiment in a line: Cytochrome P450 Family 1 Subfamily A Member 2 (CYP1A2) small molecule antagonists: luciferase reporter qHTS assay (AID 1671199). Also: nearly all actives have a fitted effect of over 50% in size. Also: potency is read from the fitted curve at half-maximal effect. An outline of the steps:
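Inhibition of CYP1A2 conversion of proluciferin to luciferin, detected by luminescence. Reaction run 1 h at room temperature with NADPH regeneration after brief compound preincubation.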

Assay [11] concerns the target Voltage-gated inwardly rectifying potassium channel KCNH2 (Homo sapiens) (UniProt Q12809). The experiment in a line: Human Ether-a-go-go-Related Gene (hERG) channel small molecule antagonists: fluorescence cell-based qHTS assay (AID 1671200). An outline of the steps: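 Channel function was assessed by thallium flux. Cells seeded the previous day and kept at 37 C took up FluxOR II dye over 1 h in the dark at room temperature, then sat another 10 min before stimulation.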

In assay [12] the target is Nuclear receptor subfamily 1 group I member 2 (Rattus norvegicus) (UniProt Q9R1A7). The experiment in a line: Rat pregnane X receptor (rPXR) activation by small molecules, qHTS assay (AID 1346983). Also: nearly all actives have a fitted effect of over 20% in size. Also: potency is read from the fitted curve at half-maximal effect. The note with it: rPXR luciferase reporter cells, One-Glo luminescence, 24 h; max activation: stronger effect = higher value. An outline of the steps:
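Luminescent readout (One-Glo luciferase, 30 min room temperature) followed 24 hr compound treatment at 37 C of rPXR cells plated 2,000 per well and preincubated 5hr; qHTS format with compounds delivered in DMSO.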

Assay [13] has as its target Nuclear receptor subfamily 1 group I member 2 (Homo sapiens) (UniProt O75469). The experiment in a line: CYP3A4 induction through human pregnane X receptor (PXR) by small molecules, qHTS assay (AID 1346984). Also: nearly all actives have a fitted effect of over 40% in size. Also: potency is read from the fitted curve at half-maximal effect. An outline of the steps:
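Steps: seed DPX-2 cells, 5 hr at 37C; pin-transfer compounds; 24 hr at 37C; add Luciferin-IPA (3uM final), 3 hr at 37C; add One-Glo, 30 min RT; read luminescence.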

Assay [14] has the same target. The experiment in a line: Human pregnane X receptor (PXR) activation by small molecules, qHTS assay (AID 1346985). Also: nearly all actives have a fitted effect of over 40% in size. Also: potency is read from the fitted curve at half-maximal effect. An outline of the steps: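 DPX-2 cells (HepG2 co-transfected with a PXR response element and a CYP3A4-promoter luciferase construct) were seeded at 2,000 per well, rested 5 hr at 37C, then exposed to DMSO-dissolved compounds for 24 hr. Activation was read as luciferase luminescence.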

The nature of assay [15]: Caspase-3/7 induction in CHO-K1 cells by small molecules, qHTS cell viability counter screen (AID 1346979). Also: nearly all actives have a fitted effect of over 35% in size. An outline of the steps: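 Cells (CHO-K1, wild type) are plated at 1,500 per well and incubated 5hr. Test compounds in DMSO are then pinned in, followed by 16hr at 37C and 5% CO2. Viability is read by CellTiter-Fluor fluorescence after 1hr.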

Where “and” joins values, the source holds several entries; their conditions need not be identical. Identical values can stand only once. Unmarked numbers belong to inactive results. Records with an inconclusive call do not appear. Calls of active or inactive are those of the source. Calls follow the shape of the dose curve; as a rule, active = well fitted curve in the direction sought with a large enough effect in the repeat runs; inconclusive = weak or mixed curves; inactive = no such curve, though single readings can be large; an effect the other way counts as inactive or inconclusive.
% is scaled to controls: 0 for no effect and ±100 for the full control effect.

Chain of Voltage-gated inwardly rectifying potassium channel KCNH2 (Homo sapiens) (Q12809 whole entry, looked up): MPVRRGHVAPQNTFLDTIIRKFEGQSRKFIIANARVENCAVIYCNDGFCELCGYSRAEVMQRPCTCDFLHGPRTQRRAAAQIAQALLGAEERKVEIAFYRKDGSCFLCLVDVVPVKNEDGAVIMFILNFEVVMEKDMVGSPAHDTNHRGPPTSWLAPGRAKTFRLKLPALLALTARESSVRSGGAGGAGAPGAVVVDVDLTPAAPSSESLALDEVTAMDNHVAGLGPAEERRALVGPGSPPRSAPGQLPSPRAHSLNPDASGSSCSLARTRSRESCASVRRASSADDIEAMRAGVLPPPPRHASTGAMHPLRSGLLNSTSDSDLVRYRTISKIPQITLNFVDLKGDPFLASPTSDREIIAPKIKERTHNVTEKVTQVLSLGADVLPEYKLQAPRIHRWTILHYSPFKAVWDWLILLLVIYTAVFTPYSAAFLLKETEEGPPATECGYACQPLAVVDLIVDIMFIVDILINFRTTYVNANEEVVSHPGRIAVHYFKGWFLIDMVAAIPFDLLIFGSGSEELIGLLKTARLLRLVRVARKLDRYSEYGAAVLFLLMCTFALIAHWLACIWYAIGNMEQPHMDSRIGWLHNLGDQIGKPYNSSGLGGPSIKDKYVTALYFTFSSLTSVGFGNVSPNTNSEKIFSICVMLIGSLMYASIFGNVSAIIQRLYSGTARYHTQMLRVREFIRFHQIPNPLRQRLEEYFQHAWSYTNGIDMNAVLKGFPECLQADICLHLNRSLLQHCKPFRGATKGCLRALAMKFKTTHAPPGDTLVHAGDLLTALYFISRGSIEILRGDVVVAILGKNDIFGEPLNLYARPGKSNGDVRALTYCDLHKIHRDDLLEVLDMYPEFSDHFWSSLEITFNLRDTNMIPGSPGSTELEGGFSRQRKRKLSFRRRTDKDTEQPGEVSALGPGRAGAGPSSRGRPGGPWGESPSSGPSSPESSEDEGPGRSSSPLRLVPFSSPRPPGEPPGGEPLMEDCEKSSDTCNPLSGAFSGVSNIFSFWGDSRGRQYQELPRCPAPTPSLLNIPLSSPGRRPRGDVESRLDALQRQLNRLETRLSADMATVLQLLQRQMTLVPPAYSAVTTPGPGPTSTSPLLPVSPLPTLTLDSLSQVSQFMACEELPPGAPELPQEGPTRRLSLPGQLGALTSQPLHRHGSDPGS
Chain of Cytochrome P450 2C19 (Homo sapiens) (P33261 whole entry, looked up): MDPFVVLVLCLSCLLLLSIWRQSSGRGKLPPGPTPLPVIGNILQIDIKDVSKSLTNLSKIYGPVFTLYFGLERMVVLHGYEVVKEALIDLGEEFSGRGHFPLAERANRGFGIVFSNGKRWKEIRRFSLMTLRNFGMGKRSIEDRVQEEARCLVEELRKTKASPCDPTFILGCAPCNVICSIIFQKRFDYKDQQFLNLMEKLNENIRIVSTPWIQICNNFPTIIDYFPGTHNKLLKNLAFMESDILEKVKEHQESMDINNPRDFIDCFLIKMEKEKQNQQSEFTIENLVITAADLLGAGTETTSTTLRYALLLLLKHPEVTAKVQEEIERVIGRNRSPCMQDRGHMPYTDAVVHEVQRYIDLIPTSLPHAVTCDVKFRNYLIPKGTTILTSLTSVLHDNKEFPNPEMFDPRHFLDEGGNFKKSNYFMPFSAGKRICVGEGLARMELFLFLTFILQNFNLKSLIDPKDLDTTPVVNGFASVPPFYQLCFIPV
Chain of Cytochrome P450 2C9 (Homo sapiens) (P11712 whole entry, looked up): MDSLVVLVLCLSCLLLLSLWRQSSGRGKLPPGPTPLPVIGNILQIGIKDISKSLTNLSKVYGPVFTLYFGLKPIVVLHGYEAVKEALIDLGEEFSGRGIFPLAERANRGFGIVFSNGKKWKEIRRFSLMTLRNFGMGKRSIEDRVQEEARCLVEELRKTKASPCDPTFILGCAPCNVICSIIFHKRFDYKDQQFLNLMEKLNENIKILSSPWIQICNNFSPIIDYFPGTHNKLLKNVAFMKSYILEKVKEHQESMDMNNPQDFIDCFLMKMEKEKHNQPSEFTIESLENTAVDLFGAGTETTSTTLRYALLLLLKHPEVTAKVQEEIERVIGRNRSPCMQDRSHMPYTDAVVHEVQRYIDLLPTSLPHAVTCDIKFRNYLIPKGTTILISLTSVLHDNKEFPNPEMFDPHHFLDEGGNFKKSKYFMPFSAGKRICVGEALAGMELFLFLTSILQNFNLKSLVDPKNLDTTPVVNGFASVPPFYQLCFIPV
Chain of Cytochrome P450 3A4 (Homo sapiens) (P08684 whole entry, looked up): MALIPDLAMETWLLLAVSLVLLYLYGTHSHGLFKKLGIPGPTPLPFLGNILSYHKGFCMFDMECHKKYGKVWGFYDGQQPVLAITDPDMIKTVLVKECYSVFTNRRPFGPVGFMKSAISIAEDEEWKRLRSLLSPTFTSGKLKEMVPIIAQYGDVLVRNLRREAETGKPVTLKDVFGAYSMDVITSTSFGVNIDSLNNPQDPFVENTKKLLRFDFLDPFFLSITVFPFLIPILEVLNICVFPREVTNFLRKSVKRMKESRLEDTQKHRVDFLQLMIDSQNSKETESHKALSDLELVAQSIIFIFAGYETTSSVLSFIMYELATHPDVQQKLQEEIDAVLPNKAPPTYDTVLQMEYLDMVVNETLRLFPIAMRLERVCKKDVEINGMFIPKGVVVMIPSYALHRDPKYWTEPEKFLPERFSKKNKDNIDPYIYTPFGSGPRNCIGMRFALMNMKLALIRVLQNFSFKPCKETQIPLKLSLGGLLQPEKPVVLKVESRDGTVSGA
Chain of Cytochrome P450 2D6 (Homo sapiens) (P10635 whole entry, looked up): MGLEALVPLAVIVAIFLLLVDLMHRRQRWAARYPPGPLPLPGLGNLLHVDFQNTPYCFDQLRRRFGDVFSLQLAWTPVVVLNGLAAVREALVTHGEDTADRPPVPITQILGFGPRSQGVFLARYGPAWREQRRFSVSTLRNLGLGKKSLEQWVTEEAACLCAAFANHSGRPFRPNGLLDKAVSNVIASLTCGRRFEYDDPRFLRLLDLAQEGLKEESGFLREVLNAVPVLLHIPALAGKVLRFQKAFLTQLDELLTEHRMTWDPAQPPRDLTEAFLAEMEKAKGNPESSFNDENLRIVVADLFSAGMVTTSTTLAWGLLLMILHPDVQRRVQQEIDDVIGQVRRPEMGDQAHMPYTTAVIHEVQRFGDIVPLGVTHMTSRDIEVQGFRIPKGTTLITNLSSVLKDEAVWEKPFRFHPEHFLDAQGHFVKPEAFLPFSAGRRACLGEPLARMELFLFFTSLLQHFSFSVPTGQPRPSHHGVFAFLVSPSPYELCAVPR
Chain of Cytochrome P450 1A2 (Homo sapiens) (P05177 whole entry, looked up): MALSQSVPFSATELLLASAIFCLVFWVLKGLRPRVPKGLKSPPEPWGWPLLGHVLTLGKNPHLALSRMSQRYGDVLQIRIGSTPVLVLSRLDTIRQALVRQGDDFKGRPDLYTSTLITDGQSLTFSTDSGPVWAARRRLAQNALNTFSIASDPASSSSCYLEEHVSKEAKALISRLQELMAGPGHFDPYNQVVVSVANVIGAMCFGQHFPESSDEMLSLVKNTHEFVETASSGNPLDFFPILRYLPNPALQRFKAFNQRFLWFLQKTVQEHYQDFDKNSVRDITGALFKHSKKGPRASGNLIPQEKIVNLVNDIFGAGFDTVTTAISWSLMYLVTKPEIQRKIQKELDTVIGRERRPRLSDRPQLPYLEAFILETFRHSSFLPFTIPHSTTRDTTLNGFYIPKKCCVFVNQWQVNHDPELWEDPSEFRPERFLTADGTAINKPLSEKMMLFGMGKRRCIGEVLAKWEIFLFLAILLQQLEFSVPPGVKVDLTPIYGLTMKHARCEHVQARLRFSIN
Chain of Nuclear receptor subfamily 1 group I member 2 (Homo sapiens) (O75469 whole entry, looked up): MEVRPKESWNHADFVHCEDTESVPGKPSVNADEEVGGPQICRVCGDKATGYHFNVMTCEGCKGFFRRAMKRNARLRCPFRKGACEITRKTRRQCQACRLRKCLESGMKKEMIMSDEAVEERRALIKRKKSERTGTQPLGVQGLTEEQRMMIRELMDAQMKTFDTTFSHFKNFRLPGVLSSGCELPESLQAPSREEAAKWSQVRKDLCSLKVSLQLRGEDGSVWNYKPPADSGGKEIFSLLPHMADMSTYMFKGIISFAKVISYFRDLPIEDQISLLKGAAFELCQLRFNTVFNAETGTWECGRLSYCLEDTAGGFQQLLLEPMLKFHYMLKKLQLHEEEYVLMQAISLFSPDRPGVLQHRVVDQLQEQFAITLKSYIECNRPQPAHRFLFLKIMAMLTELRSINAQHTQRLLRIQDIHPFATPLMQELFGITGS
Chain of Nuclear receptor subfamily 1 group I member 2 (Rattus norvegicus) (Q9R1A7 whole entry, looked up): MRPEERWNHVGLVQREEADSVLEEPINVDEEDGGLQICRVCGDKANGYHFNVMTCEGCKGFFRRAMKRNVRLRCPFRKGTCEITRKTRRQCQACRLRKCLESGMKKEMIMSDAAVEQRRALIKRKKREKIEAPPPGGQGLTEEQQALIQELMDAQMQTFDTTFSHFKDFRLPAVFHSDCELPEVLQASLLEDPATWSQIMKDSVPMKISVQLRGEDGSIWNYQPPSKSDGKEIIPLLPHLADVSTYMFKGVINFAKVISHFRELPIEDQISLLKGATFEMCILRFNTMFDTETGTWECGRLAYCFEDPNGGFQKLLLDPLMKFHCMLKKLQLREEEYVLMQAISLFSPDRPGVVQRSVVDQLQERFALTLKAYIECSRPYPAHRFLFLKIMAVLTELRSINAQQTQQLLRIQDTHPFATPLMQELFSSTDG

For `CCCc1c(OCCCOc2ccc(OCC(=O)O)cc2)ccc(C(C)=O)c1O`, the Potency entry in assay [1], in assay [2], in [4], in assay [5] and in assay [7] was “inactive” throughout. Also, the result in [3] was inactive. In addition, the Potency in [6] was 8.94 µM (active).
In the case of `CCN(Cc1cccc(S(=O)(=O)O)c1)c1ccc(C(=C2C=CC(=[N+](CC)Cc3cccc(S(=O)(=O)[O-])c3)C=C2)c2ccccc2)cc1`, the Potency result in assay [1], in assay [2], in assay [8], in assay [10] and in assay [11] was “inactive” throughout. Moreover, the call in [3] was inactive. In addition, the results for the Potency in assay [9] and in assay [6] were 62.8 µM (active) and 28 µM (active), respectively.
On to `COCc1c(C(C)C)nc(C(C)C)c(/C=C/[C@@H](O)C[C@@H](O)CC(=O)O)c1-c1ccc(F)cc1`, for which the Potency entry in assay [1] and in assay [9] was “inactive” each time. Further, the Potency is 2.11 µM (active) and 958 nM (active) in assay [2]; 15 µM (active) and 10.8 µM (active) in [8]; 11.2 µM (active) in assay [12]; 3.16 µM (active) in assay [13]; 3.55 µM (active) in assay [14]; 35.2 µM (active) in assay [6]. Also, in [10], the Potency is 30.9 µM (active).
For `CCCCOC(=O)CCS`, the Potency result in assay [1], in assay [2], in assay [15], in assay [4], in assay [8] and in assay [11] was “inactive” each time. Also, in [7], the Potency result is “inactive”. The Potency in assay [6] is 63.3 µM (active).
On to `Cc1cc(O)c2c(O)c3c(O)cccc3cc2c1`, for which the Potency entry in assay [1], in [2], in assay [4], in assay [5] and in assay [11] was “inactive” in each case. The compound was classed as inactive in assay [3]. Further, the Potency was 11.9 µM (active) in [8], 4.36 µM (active) in assay [9] and 4.9 µM (active) in [6].
For the compound `CC(=O)Oc1ccc(C(=C2CCCCC2)c2ccc(OC(C)=O)cc2)cc1`, the Potency result in assay [1], in assay [2], in assay [4], in [13], in assay [14] and in [10] was “inactive” throughout. Further, the Potency result in [11] and in assay [7] was “inactive” throughout. Also, the result in [3] was inactive. Besides, the max activation in [12] was -2.09%. Further, the Potency in [5] is 15.5 µM (active); in [9], 9.77 µM (active); in assay [6], 9.77 µM (active).
As for `Brc1cc(-c2ccc(Br)c(Br)c2Br)cc(Br)c1Br`, the Potency result in assay [1], in assay [2], in assay [4], in [5], in assay [6] and in [11] was “inactive” throughout. Further, the Potency entry in [7] is “inactive”. In addition, the compound was classed as inactive in [3]. For the same compound, the values for the Potency in [8] and in [9] were 30.2 µM (active) and 39.3 µM (active), respectively.
On to `CCCCC(CC)COC(=O)COc1ccc(Cl)cc1C` (stereo not given), for which the Potency result in assay [1], in assay [2], in assay [15], in assay [4], in [8] and in [5] was “inactive” each time. For the same compound, the Potency is 8.94 µM (active) in assay [9], 12.6 µM (active) in [10] and 8.94 µM (active) in assay [7].
With `CC(C)CCCCCCOC(=O)CCCCC(=O)OCCCCCCC(C)C`, the Potency entry in [1], in assay [2], in assay [15], in [4], in assay [8] and in assay [5] was “inactive” throughout. Besides, the Potency result in assay [9], in assay [11] and in [7] was “inactive” each time. Moreover, the Potency in assay [10] was 35.6 µM (active).
As for `C=CCOC(=O)/C=C\C(=O)OCC=C`, the Potency result in [1], in [2], in [15], in [4], in [8] and in assay [5] was “inactive” in each case. In assay [10], the Potency is 28.8 µM (active).
For `Nc1ccc(S(=O)(=O)O)cc1`, the Potency result in assay [1], in assay [2], in [15], in assay [4], in assay [8] and in assay [9] was “inactive” throughout. The Potency entry in assay [6], in [10], in [11] and in [7] was “inactive” in each case.
